# Activity calls are given as the source filed them.
# Assays:
# [1] = tested on: Human papillomavirus type 1a protein E7 (residues 44-93); experiment: HPV1a E7 fragment binders on microarrays, primary screen, biochemical, small-molecule microarray, residues 44-93, 635 nm fluorescence (AID 1108); conditions: small-molecule microarray binding, fluorescence 635 nm; higher = more signal;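 note: E7 fragment applied at 1 µg/mL in TBST for 1 h at 4 C; score combines spot fluorescence with its signal to noise ratio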
# [2] = modulators of HCV replicon luciferase signal, primary screen, HCV replication inhibitor project, Huh7 cells, luciferase reporter (AID 1109); conditions: 48 h, higher = more signal;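 note: huh7 hepatoma cells harbouring a luciferase neomycin HCV replicon reporter; luciferase luminescence as measure of HCV replicon replication; test concentration not given here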
# [3] = molecular target: Left-right determination factor 2 (Homo sapiens) (UniProt O00292); experiment: LEFTY2 binders on small-molecule microarrays, primary screen, biochemical, small-molecule microarray, 635 nm fluorescence scan (AID 1110); conditions: LEFTY2 binding, higher = more signal
# [4] = molecular target: Calmodulin-1 (Homo sapiens) (UniProt P0DP23); experiment: CALM1 binders on microarrays, EGTA buffer, profiling panel, biochemical, small-molecule microarray, Cy5-labelled CALM1 (AID 1111); conditions: Cy5-CALM1 binding fluorescence, higher = more signal;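 note: labelled calmodulin applied in Tris saline Tween buffer holding calcium plus EGTA and DTT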
# [5] = molecular target: Calmodulin-1 (Homo sapiens) (UniProt P0DP23); experiment: calcium-bound CALM1 binders on microarrays, profiling panel, artefact control for SMM control-protein annotation, biochemical, small-molecule microarray, Cy5-labelled CALM1, plus calcium (AID 1112); conditions: Cy5-CALM1 binding fluorescence, higher = more signal;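 note: score merges spot fluorescence with signal to noise from triplicate slides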
# [6] = small-molecule microarray binders of probe aWnt5a, primary screen, biochemical, biotinylated probe, 635/667 nm fluorescence (AID 1113); conditions: higher = more signal;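 note: score merges 667 nm fluorescence intensity with signal-to-noise per printed feature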
# [7] = small-molecule microarray binders of probe aShh, primary screen, biochemical, biotinylated probe, 635/667 nm fluorescence (AID 1114); conditions: higher = more signal;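 note: probe is biotin-labelled aShh protein from a stem cell growth factor screen; measures binding of labelled protein to compounds printed on the slide; score merges feature fluorescence at 667 nm with signal-to-noise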
# [8] = small-molecule microarray binders of probe aNog, primary screen, biochemical, biotinylated probe, 635/667 nm fluorescence (AID 1115); conditions: higher = more signal;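 note: probe is biotinylated aNog protein used at 0.15 µg/mL for 1 h at 4 C; z-score combines 667 nm fluorescence of each spot with its signal to noise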
# [9] = molecular target: Torsin-1A-interacting protein 1 (Homo sapiens) (UniProt Q5JTV8); experiment: LAP1 binders from COS7 cell lysate, primary screen, small-molecule microarray, 635/667 nm fluorescence (AID 1116); conditions: COS7-hLAP1 lysate binding, 635 nm fluorescence, higher = more signal
# [10] = molecular target: Alpha-bungarotoxin (Bungarus multicinctus) (UniProt P60615); experiment: alpha-bungarotoxin binders on microarray, profiling panel, artefact control for SMM control protein annotation, biochemical, small-molecule microarray, Alexa647 label, 635/667 nm fluorescence (AID 1117); conditions: alpha-BTX-A647 binding fluorescence, higher = more signal
# Albumin (Bos taurus) = Albumin (Bos taurus) (UniProt P02769); experiment: bovine serum albumin binders on microarray, profiling panel, artefact control for SMM control protein annotation, biochemical, small-molecule microarray, Alexa647 label, 635/667 nm fluorescence (AID 1118); conditions: BSA-A647 binding, fluorescence 635 nm, higher = more signal;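 note: score merges 667 nm emission intensity and signal-to-noise per printed compound spot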
# [11] = small-molecule microarray binders of probe aXIP, primary screen, biochemical, NeuroSMM set, 635/667 nm fluorescence (AID 1119); conditions: higher = more signal, called active from +8 up or from −8 down;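 note: probe is the protein aXip251-270 applied at 1 µg/mL to compound-printed slides; binding of probe to printed compounds measured as 667 nm fluorescence plus signal to noise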
# [12] = small-molecule binders of probe aNOTCH3, primary screen, biochemical, small-molecule microarray, 635/667 nm fluorescence (AID 1120); conditions: higher = more signal;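 note: probe is a biotin-tagged antibody raised against NOTCH3 rather than NOTCH3 protein; score merges spot fluorescence near 667 nm with spot signal to noise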
# [13] = small-molecule binders of probe aNOTCH2, primary screen, biochemical, small-molecule microarray, 635/667 nm fluorescence (AID 1121); conditions: higher = more signal;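 note: score merges feature fluorescence read at 667 nm with its signal to noise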
# [14] = molecular target: Carbonic anhydrase 2 (Homo sapiens) (UniProt P00918); experiment: CAII small-molecule binders, profiling panel, biochemical, small-molecule microarray, Alexa647-labelled CAII (AID 1122); conditions: CAII-A647 binding fluorescence, higher = more signal
# [15] = COS7 lysate on small-molecule microarray, probe aHis, 635 nm (AID 1123); conditions: COS7 cell lysate, fluorescence, higher = more signal;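 note: z-score combines 667nm fluorescence intensity with signal-to-noise per printed compound spot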
# [16] = compound binding in COS7 lysate, probe aLAP1, primary screen, cell lysate, small-molecule microarray (AID 1124); conditions: probe aLAP1, fluorescence, higher = more signal;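 note: lysate comes from COS7 cells expressing LAP1 and is applied at 0.3 µg/mL; score merges spot fluorescence near 667 nm with signal-to-noise over triplicate slides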
# Sam68 (KHDRBS1) = experiment: Sam68 small-molecule binders, primary screen, biochemical, small-molecule microarray, 635 nm fluorescence (AID 1125); conditions: small-molecule microarray binding, higher = more signal;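 note: score merges 667 nm channel intensity with signal to noise over triplicate slides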
# [17] = tested on: Chordin-like protein 2 (CHRDL2); experiment: CHRDL2 small-molecule binders, primary screen, biochemical, small-molecule microarray, 635 nm fluorescence (AID 1126); conditions: small-molecule microarray binding, fluorescence 635 nm; higher = more signal;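 note: printed compound slides probed with Chrdl2 protein at 4 µg/mL for 1 h at 4 C; score merges 667 nm emission intensity with signal to noise over three replicate slides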
# [18] = molecular target: Concanavalin-A (Canavalia ensiformis) (UniProt P02866); experiment: ConA small-molecule binders, primary screen, artefact control for SMM control protein annotation, biochemical, small-molecule microarray, Alexa647 label, 635 nm (AID 1127); conditions: ConA-A647 binding fluorescence, higher = more signal;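 note: z combines 667 nm emission intensity with signal-to-noise across three replicate slides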
# Sequence of Concanavalin-A (Canavalia ensiformis) (P02866 whole entry, looked up): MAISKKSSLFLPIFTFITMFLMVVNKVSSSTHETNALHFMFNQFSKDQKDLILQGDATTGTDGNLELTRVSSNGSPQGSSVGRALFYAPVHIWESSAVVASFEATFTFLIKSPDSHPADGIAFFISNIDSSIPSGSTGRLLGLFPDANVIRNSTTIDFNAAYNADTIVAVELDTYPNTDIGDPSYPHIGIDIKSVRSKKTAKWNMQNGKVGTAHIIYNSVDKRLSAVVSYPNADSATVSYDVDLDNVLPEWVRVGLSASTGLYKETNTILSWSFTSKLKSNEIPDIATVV
# Sequence of Albumin (Bos taurus) (P02769 whole entry, looked up): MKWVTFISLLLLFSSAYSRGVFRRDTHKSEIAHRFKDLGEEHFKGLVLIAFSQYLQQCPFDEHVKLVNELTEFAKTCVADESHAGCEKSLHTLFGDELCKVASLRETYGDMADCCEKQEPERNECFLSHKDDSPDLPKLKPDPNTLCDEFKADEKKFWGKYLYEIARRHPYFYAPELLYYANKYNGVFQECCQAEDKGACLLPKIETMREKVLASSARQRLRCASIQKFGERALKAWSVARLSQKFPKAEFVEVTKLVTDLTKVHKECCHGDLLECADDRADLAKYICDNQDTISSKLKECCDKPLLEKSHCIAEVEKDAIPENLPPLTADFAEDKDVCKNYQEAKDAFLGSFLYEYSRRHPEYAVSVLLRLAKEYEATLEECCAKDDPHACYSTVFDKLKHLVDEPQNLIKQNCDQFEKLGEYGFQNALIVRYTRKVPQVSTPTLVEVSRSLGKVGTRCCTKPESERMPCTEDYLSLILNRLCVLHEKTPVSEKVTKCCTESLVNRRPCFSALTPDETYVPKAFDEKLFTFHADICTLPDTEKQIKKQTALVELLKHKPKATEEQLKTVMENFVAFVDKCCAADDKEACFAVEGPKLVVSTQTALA
# Sequence of Left-right determination factor 2 (Homo sapiens) (O00292 whole entry, looked up): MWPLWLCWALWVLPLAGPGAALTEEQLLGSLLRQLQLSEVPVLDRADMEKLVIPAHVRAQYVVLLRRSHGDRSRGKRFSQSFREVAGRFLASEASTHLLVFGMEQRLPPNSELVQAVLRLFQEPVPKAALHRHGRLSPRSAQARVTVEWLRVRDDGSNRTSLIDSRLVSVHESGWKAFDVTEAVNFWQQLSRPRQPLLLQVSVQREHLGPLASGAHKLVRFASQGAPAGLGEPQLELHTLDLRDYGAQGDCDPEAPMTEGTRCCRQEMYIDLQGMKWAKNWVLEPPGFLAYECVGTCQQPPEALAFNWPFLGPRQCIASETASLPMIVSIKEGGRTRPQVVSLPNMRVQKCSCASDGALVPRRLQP
# Sequence of Alpha-bungarotoxin (Bungarus multicinctus) (P60615 whole entry, looked up): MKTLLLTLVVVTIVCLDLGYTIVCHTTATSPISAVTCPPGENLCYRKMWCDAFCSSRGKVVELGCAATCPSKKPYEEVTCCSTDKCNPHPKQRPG
# Sequence of Torsin-1A-interacting protein 1 (Homo sapiens) (Q5JTV8 whole entry, looked up): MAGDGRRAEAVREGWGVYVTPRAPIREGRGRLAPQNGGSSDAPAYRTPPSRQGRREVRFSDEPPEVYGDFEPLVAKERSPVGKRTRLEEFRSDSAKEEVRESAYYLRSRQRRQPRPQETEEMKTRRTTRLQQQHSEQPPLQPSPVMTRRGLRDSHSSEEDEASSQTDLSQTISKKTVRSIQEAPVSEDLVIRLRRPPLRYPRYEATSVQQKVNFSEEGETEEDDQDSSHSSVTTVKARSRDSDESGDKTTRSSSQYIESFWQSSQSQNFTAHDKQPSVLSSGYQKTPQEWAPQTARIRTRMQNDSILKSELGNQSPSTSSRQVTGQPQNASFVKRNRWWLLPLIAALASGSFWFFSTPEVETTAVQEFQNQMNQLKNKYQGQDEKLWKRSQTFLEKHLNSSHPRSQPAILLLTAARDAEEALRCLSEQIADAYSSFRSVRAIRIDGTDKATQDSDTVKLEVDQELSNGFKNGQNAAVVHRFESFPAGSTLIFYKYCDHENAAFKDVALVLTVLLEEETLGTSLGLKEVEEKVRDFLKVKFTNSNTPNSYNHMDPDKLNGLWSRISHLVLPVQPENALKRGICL
Compound,composite z-score [1],z-score [2],composite z-score [3],composite z-score [4],composite z-score [5],composite z-score [6],composite z-score [7],composite z-score [8],composite z-score [9],composite z-score [10],composite z-score (Albumin (Bos taurus)),composite Z-score [11],composite z-score [12],composite z-score [13],composite z-score [14],composite z-score [15],composite z-score [16],composite z-score (Sam68 (KHDRBS1)),composite z-score [17],composite z-score [18]
COc1ccc(C(=O)Nc2cccc(CN3C(=O)[C@@]4(O[C@@H](CCn5cc([C@H](O)c6ccccc6)nn5)[C@H]([Si](C)(C)c5ccc(OC)cc5)[C@H]4C)c4ccccc43)c2)cc1,-0.32,-5.06,0.534,-0.0819,-0.346,0.0279,-0.262,-0.205,0.485,0.935,-0.455,0.257 (inactive),0.123,-0.053,0.113,1.16,0.0494,0.459,0.078,0.791
COCCOC(=O)N1C(=O)[C@@]2(c3cc(C#Cc4ccc(OC)cc4)ccc31)[C@H](C(N)=O)[C@H]1C(=O)O[C@H](c3ccccc3)[C@H](c3ccccc3)N1[C@@H]2c1ccc(O)cc1,-0.426,-1.01,-1.58,-0.844,0.247,0.0243,-0.487,0.909,0.127,-1.05,-1.62,0.0064 (inactive),0.319,-0.0125,0.0424,-0.304,0.0413,-0.986,-1.71,-1.67
CN1C(=O)C2C=CC(C(O)c3ccc(Br)cc3)N(Nc3ccccc3)C2C1=O (stereo not given),-0.0441,0.15,-1.43,-0.209,0.394,-0.124,-0.178,0.154,0.65,-0.292,0.768,0.304 (inactive),0.145,0.0498,0.678,0.991,0.204,0.168,-0.723,-0.597
[N-]=[N+]=NCc1ccccc1C[C@]1(C(=O)NCc2ccccc2)COC(c2ccc(OCCCO)cc2)=N1,0.953,-3.59,-0.0623,0.614,0.345,0.027,0.0483,-0.415,1.04,0.188,0.632,0.452 (inactive),0.112,-0.0814,0.644,1.89,0.784,1.3,-0.694,0.612
CC(C)(C)OC(=O)CC[C@@]1(C(N)=O)N=C(c2ccc(OCCCO)cc2)O[C@@H]1c1ccccc1N=[N+]=[N-],1.2,3.02,-0.038,1.03,0.774,-0.0125,0.0796,-0.504,1.12,1.22,0.501,0.005 (inactive),0.191,-0.0241,0.616,2.08,-0.293,1.07,-0.409,1.13
C=C(CCCC)/C(=C/C[C@H](OC(C)=O)c1ccc(CO)o1)c1cc(C(=O)OC)ccc1OC,1.4,-1.58,0.305,0.184,-0.592,-0.101,0.0639,0.116,0.599,1.44,0.588,0.297 (inactive),0.133,-0.149,0.694,0.699,0.53,1.17,0.323,0.902
[N-]=[N+]=NCc1ccccc1C[C@]1(C(=O)N2CCOCC2)N=C(c2ccc(OCCCO)cc2)O[C@H]1c1ccccc1,1.25,-3.07,-0.712,1.4,0.886,-0.0203,0.207,-0.376,0.68,1.02,0.905,0.271 (inactive),0.0582,-0.14,0.501,1.07,0.444,0.965,-0.731,1.07
O=[N+]([O-])c1ccc(C[n+]2ccc(CCCO)cc2)o1,1.15,-0.341,0.69,1.2,0.561,-0.0364,-0.0035,-0.278,0.261,1.47,0.766,-0.138 (inactive),0.277,0.0655,0.82,1.82,0.313,0.916,0.793,1.09
COCCOC(=O)N1C(=O)[C@@]2(c3cc(C#CC4=CCCCC4)ccc31)[C@H](C(=O)N1CCN(c3ncccn3)CC1)[C@H]1C(=O)O[C@H](c3ccccc3)[C@H](c3ccccc3)N1[C@@H]2c1ccc(OCCO)cc1,0.973,-1.46,0.819,0.585,-0.252,0.0026,-0.229,0.749,1.48,0.229,0.565,-0.274 (inactive),-0.0345,0.108,0.278,0.676,0.358,1.17,0.926,1.04
CC(C)C(CO)N1C(=O)[C@@H]2[C@H]3C(=O)OCC=C[C@H]3OC23C=CCN(c2ccc4ccccc4c2)C(=O)[C@@H]13 (stereo not given in full),-0.177,-0.453,-0.425,-0.468,-0.367,-0.148,-0.283,-0.463,-1.05,-0.256,-0.524,0.508 (inactive),-0.193,-0.155,0.561,-0.572,0.42,-0.878,-1.32,-0.362
O=c1cccc(-c2ccc3ccccc3c2)o1,-0.0853,0.0929,-0.135,-0.545,0.03,-0.184,-0.136,-0.219,0.407,0.687,-1.67,0.19 (inactive),-0.0766,-0.115,-0.263,-0.332,-0.341,-0.591,0.387,-0.544

# Source: PubChem BioAssay
